Experimental data as given in PubChem BioAssay (EPA / NIEHS).
Calls of active or inactive are those of the source. How the source made its calls: active means hit-call score of the fitted dose curve at least 0.9, where 1 is the maximum; inactive means score below 0.9.

Assays:
[1] = ATG_NFI_CIS: Attagene CIS-FACTORIAL HepG2 Assay for human Nuclear Factor I (NFI) (AID 2282989); conditions: HepG2 cis-regulatory reporter, NFI response element transcription; actives raise or lower the signal
Method in brief: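 HepG2, transient MRTU, 24 h exposure; RNA→cDNA→PCR→FAM label→HpaI→CE fluorescence. Bidirectional fit, DMSO = baseline.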

[2] = target: Myc proto-oncogene protein (Homo sapiens) (UniProt P01106); test: ATG_Myc_CIS: Attagene CIS-FACTORIAL HepG2 Assay for human Myelocytomatosis (Myc) Proto-Oncogene Transcription Factor (AID 2282990); conditions: HepG2, Attagene cis-reporter transcription factor activity; actives raise or lower the signal
Method in brief: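 HepG2 cells transiently transfected with multiple cis-promoter-driven reporter transcription units, so endogenous TF activity is read. After 24 h compound exposure, reporter mRNA was quantified by RT-PCR, 6-FAM labelling, HpaI digestion and capillary electrophoresis; bidirectional fit versus DMSO.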

[3] = ATG_NF_kB_CIS: Attagene CIS-FACTORIAL HepG2 Assay for human Nuclear Factor Kappa B (NF-kB) (AID 2282991); conditions: HepG2 Attagene cis-factorial NF-kB reporter mRNA; actives raise or lower the signal
Method in brief: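 Transient MRTU transfection of human HepG2 liver cells → 24 h chemical exposure → total RNA, oligo(dT) RT → PCR, 6-FAM primer extension, HpaI digest 2 h 37 C → CE fragment analysis. Bidirectional fitting, DMSO negative control.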

[4] = ATG_NRF2_ARE_CIS: Attagene CIS-FACTORIAL HepG2 Assay for human Nuclear Factor Erythroid 2 Related Factor 2 (NFR2) response to Antioxidant Response Elements (ARE) (AID 2282992); conditions: HepG2 Attagene ARE/NRF2 reporter, transcription factor activity; actives raise or lower the signal;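 on AC50: reporter mRNA level measured by RT-PCR and capillary electrophoresis fluorescence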
Method in brief: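 Cis-factorial assay: transfected HepG2 reporter library, 24 h dosing, mRNA readout via RT-PCR/CE; DMSO-referenced bidirectional analysis.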

[5] = ATG_Oct_MLP_CIS: Attagene CIS-FACTORIAL HepG2 Assay for human Octamer-Binding Transcription Factor (Oct) (AID 2282993); conditions: HepG2 Attagene cis-factorial Oct reporter, mRNA; actives raise or lower the signal
Method in brief: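 Multiplexed cis-reporter assay in human liver HepG2 cells, 24 h incubation. Reporter RNA amplified and labelled, then resolved by capillary electrophoresis; DMSO serves as negative control and baseline.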

[6] = target: Cellular tumor antigen p53 (Homo sapiens) (UniProt P04637); test: ATG_p53_CIS: Attagene CIS-FACTORIAL HepG2 Assay for human p53 Transcription Factor (AID 2282994); conditions: HepG2 p53 cis-element reporter, Attagene mRNA; actives raise or lower the signal
Method in brief: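 Using HepG2 hepatoma cells carrying cis-acting multiplexed reporters, mRNA induction is detected after a 24 h exposure. Gain- and loss-of-signal responses are fitted relative to DMSO-treated cells.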

[7] = BSK_3C_TissueFactor: BioMAP Diversity Plus: 3C Assay for Tissue Factor Biomarker Activity (AID 2282997); conditions: BioMAP 3C HUVEC, tissue factor biomarker readout; actives raise or lower the signal
Method in brief: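 Human vascular primary cells (umbilical vein endothelium) received test chemical; Tissue Factor was determined by ELISA at 24 h, and both gain and loss of signal versus DMSO were fitted.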

[8] = BSK_3C_uPAR: BioMAP Diversity Plus: 3C Assay for Urokinase-type plasminogen activator receptor (uPAR) Biomarker Activity (AID 2282998); conditions: BioMAP 3C HUVEC, uPAR biomarker ELISA; actives raise or lower the signal
Method in brief: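 Dose primary human umbilical vein endothelial cells, incubate 24 h, measure cell-surface uPAR by ELISA, then fit the signal in both directions against the DMSO negative control.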

[9] = BSK_3C_VCAM1: BioMAP Diversity Plus: 3C Assay for Vascular cell adhesion molecule 1 (VCAM1) Biomarker Activity (AID 2282999); conditions: BioMAP 3C HUVEC, VCAM1 ELISA, cytokine-stimulated; actives raise or lower the signal
Method in brief: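 Human umbilical vein endothelial cells were dosed with compound for 24 h, after which cell-surface VCAM-1 was quantified by ELISA. Bidirectional curve fitting used DMSO as negative control and activity baseline.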

[10] = BSK_4H_Eotaxin3: BioMAP Diversity Plus: 4H Assay for Eotaxin 3 Biomarker Activity (AID 2283000); conditions: primary human endothelial cells (HUVEC); actives raise or lower the signal
Method in brief: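 Readout is Eotaxin-3 (CCL26) level by ELISA in primary human umbilical vein endothelial cells harvested 24 h after chemical exposure; activity fitted in both directions against DMSO control.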

Measured: AC50

Chain of Myc proto-oncogene protein (Homo sapiens) (P01106 whole entry, looked up): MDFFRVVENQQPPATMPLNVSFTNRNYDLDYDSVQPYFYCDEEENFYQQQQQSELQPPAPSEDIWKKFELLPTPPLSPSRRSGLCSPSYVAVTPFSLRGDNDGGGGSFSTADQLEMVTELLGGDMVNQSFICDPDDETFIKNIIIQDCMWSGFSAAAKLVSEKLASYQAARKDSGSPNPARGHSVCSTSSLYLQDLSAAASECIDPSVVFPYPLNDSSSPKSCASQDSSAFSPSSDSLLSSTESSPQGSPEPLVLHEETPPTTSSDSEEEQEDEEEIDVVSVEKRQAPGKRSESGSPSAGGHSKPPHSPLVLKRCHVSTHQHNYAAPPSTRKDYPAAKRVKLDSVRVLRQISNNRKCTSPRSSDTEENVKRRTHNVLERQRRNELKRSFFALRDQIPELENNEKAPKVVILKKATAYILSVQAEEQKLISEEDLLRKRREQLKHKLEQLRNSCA
Chain of Cellular tumor antigen p53 (Homo sapiens) (P04637 whole entry, looked up): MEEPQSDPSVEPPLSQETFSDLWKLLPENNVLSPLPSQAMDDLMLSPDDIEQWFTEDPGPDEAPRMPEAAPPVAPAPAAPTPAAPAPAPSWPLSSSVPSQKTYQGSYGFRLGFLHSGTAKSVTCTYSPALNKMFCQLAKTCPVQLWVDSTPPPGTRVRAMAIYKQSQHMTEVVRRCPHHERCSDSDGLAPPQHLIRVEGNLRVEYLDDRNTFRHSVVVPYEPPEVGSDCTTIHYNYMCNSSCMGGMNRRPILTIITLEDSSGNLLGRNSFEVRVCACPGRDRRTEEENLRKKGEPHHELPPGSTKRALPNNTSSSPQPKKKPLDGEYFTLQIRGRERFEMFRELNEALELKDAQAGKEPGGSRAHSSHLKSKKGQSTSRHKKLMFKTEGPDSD

CC(C)Oc1cccc(NC(=O)c2ccccc2C(F)(F)F)c1
active: [4] 6.33 µM | [5] 11.7 µM
inactive: all other assays above

CS(=O)(=O)c1cc(C(F)(F)F)ccc1C(=O)c1cnoc1C1CC1
active: [4] 19.1 µM | [5] 50 µM
inactive: all other assays above

CN=C=S
active: [4] 13.8 µM | [5] 26.1 µM
not listed: [10]
inactive: all other assays above

CC(C)N1C(=O)N(c2ccccc2)CSC1=NC(C)(C)C
active: [8] 30.4 µM | [9] 32 µM
not listed: [7] | [10]
inactive: all other assays above

CCCCOCN(C(=O)CCl)c1c(CC)cccc1CC
active: [4] 0.547 µM | [8] 31.2 µM | [9] 27.4 µM
not listed: [7] | [10]
inactive: all other assays above

Nc1c(Cl)c(Cl)nc(C(=O)O)c1Cl
active: [4] 50 µM
inactive: all other assays above

CCOc1nc(C(Cl)(Cl)Cl)ns1
active: [4] 22.9 µM | [5] 43.5 µM
not listed: [10]
inactive: all other assays above

CCN(CC)c1nc(C)cc(OP(=S)(OC)OC)n1
active: [5] 8.94 µM
not listed: [10]
inactive: all other assays above

COCC(C)N(C(=O)CCl)c1c(C)csc1C (stereo not given)
active: [4] 2.31 µM
not listed: [7] | [10]
inactive: all other assays above

N#Cc1c[nH]cc1-c1cccc2c1OC(F)(F)O2
active: [4] 13.2 µM | [5] 13.9 µM | [8] 12.8 µM
not listed: [7] | [10]
inactive: all other assays above

O=C1C2CC=CCC2C(=O)N1SC(Cl)(Cl)Cl (stereo not given)
active: [9] 26.6 µM
not listed: [10]
inactive: all other assays above

CCCCC(O)(Cn1cncn1)c1ccc(Cl)cc1Cl (stereo not given)
active: [4] 20.8 µM | [5] 62.5 µM | [8] 36.5 µM
not listed: [7] | [10]
inactive: all other assays above

O=C(Nc1ccccc1-c1ccc(Cl)cc1)c1cccnc1Cl
active: [4] 8.77 µM | [5] 7.03 µM
inactive: all other assays above

N#Cc1c(Cl)cccc1Cl
active: [4] 13.7 µM
not listed: [7] | [10]
inactive: all other assays above

Nc1c(Cl)c(F)nc(OCC(=O)O)c1Cl
not listed: [7] | [10]
inactive: all other assays above

O=P(O)(O)CCCl
not listed: [10]
inactive: all other assays above

Cc1cc(C)nc(Nc2ccccc2)n1
active: [4] 21.6 µM | [5] 12 µM
not listed: [7] | [10]
inactive: all other assays above

CCOc1nc(F)cc2nc(S(=O)(=O)Nc3c(Cl)cccc3Cl)nn12
inactive: all assays above

CC1(C)CON(Cc2ccccc2Cl)C1=O
active: [4] 44.1 µM
not listed: [10]
inactive: all other assays above

COP(=O)(OC)O/C(C)=C/C(=O)N(C)C
not listed: [7] | [10]
inactive: all other assays above

CCOP(=O)(OCC)Oc1nc(Cl)c(Cl)cc1Cl
active: [4] 33.4 µM | [5] 50 µM | [8] 20 µM
not listed: [7] | [10]
inactive: all other assays above

CCOP(=S)(OCC)Oc1nc(Cl)n(C(C)C)n1
active: [4] 1.74 µM
not listed: [7] | [10]
inactive: all other assays above

CCC(C)n1c(=O)[nH]c(C)c(Br)c1=O (stereo not given)
inactive: all assays above

CCCC(=NOCC)C1=C(O)CC(CC(C)SCC)CC1=O (stereo not given)
not listed: [7] | [10]
inactive: all other assays above

CCCN(CC)CC1COC2(CCC(C(C)(C)C)CC2)O1 (stereo not given)
active: [4] 5.91 µM | [5] 14.5 µM
not listed: [10]
inactive: all other assays above

CCNP(=S)(OC)O/C(C)=C/C(=O)OC(C)C (stereo not given)
active: [4] 7.44 µM
inactive: all other assays above

CCSC(=O)N1CCCCCC1
inactive: all assays above

CC(C)N1C(=O)c2ccccc2NS1(=O)=O
active: [4] 33 µM
not listed: [7] | [10]
inactive: all other assays above

CNC(=O)N(C)c1nnc(C(C)(C)C)s1
active: [4] 60.1 µM
not listed: [7] | [10]
inactive: all other assays above

COc1ccc(-c2ccccc2)cc1NNC(=O)OC(C)C
active: [4] 6.71 µM | [5] 0.882 µM
not listed: [10]
inactive: all other assays above

CCOC(=O)C(C)OC(=O)c1cc(Oc2ccc(C(F)(F)F)cc2Cl)ccc1[N+](=O)[O-] (stereo not given)
active: [4] 17.2 µM | [8] 13.3 µM
not listed: [10]
inactive: all other assays above

C=C(C)CN(CC)c1c([N+](=O)[O-])cc(C(F)(F)F)cc1[N+](=O)[O-]
active: [4] 4.69 µM
not listed: [10]
inactive: all other assays above

CS(=O)(=O)c1ccc(C(=O)C2C(=O)CCCC2=O)c([N+](=O)[O-])c1
inactive: all assays above

COC(=O)NC(=S)Nc1ccccc1NC(=S)NC(=O)OC
active: [4] 11.6 µM | [5] 30.8 µM
inactive: all other assays above

CC(C)(C)C(=O)C(Oc1ccc(Cl)cc1)n1cncn1 (stereo not given)
active: [4] 20.3 µM | [5] 19.4 µM
not listed: [7] | [10]
inactive: all other assays above

COC(=O)NS(=O)(=O)c1ccc(N)cc1
not listed: [7] | [10]
inactive: all other assays above

O=C(O)c1c(Cl)ccc2cc(Cl)cnc12
not listed: [6]
inactive: all other assays above

OC(c1ccc(Cl)cc1)(c1ccc(Cl)cc1)C(Cl)(Cl)Cl
active: [8] 29.1 µM | [9] 14.1 µM | [10] 29.8 µM
not listed: [7]
inactive: all other assays above

CCN(CC)C(=O)C(C)Oc1cccc2ccccc12 (stereo not given)
active: [4] 0.485 µM | [5] 4.2 µM | [10] 10.8 µM
not listed: [3] | [7]
inactive: all other assays above

Cc1nc(N(C)C)nc(OC(=O)N(C)C)c1C
not listed: [3] | [6] | [10]
inactive: all other assays above

COP(=S)(OC)SCn1nnc2ccccc2c1=O
active: [4] 25.1 µM | [5] 12.8 µM
not listed: [3] | [10]
inactive: all other assays above

CC(C)NC(=O)N1CC(=O)N(c2cc(Cl)cc(Cl)c2)C1=O
active: [4] 7.39 µM | [8] 32.8 µM
not listed: [7]
inactive: all other assays above

Nc1cnn(-c2ccccc2)c(=O)c1Cl
not listed: [7]
inactive: all other assays above

Cn1c(-c2ccccc2)cc(-c2ccccc2)[n+]1C
active: [8] 3.97 µM
not listed: [3]
inactive: all other assays above

C=CCOC(=O)C(C)(C)OC(=O)c1cc(-n2c(=O)cc(C(F)(F)F)n(C)c2=O)ccc1Cl
active: [4] 21.9 µM | [8] 2.18 µM
not listed: [3]
inactive: all other assays above
